# From PubChem BioAssay
# A3A deaminase: inhibitors of human APOBEC3A DNA deaminase. P31941. recombinant A3A, FAM/TAMRA ssDNA deamination fluorescence. inhibition, % at 20 µM. actives 0.41% (n = 330,000). AID 493011;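 active = at least 40% inhibition at 20 µM here, with at most 30% in a related deaminase screen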;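 note: plate controls were A3A with DMSO for no effect and wells lacking A3A enzyme for full effect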
# APOBEC3G inh: blocks human APOBEC3G single-stranded DNA deamination; actives 0.28% (n = 330,000); inhibition, % at 20 µM; recombinant A3G, ssDNA deamination FAM/TAMRA fluorescence; AID 493012;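 active = inhibition of at least 40% at 20 µM, with no more than 30% in the related APOBEC3A deaminase screen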;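 note: plate controls were DMSO wells with A3G for no effect and wells lacking A3G enzyme for full effect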
# Target sequence (Q9HC16 whole entry, looked up): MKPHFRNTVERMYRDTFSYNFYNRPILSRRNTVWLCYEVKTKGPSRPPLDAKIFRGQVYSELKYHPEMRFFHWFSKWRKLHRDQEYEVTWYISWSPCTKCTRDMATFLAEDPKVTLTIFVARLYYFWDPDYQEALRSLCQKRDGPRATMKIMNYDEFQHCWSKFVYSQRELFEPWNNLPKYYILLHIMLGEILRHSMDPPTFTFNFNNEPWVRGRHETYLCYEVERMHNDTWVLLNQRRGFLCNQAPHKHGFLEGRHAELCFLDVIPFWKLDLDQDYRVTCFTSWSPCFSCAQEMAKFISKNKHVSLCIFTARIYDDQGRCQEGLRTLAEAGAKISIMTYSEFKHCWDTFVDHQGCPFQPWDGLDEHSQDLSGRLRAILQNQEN
# Yeast superoxide: caloric restriction mimetics inhibiting age-related superoxide in yeast; S. cerevisiae aged cells, superoxide DHE fluorescence; stronger effect = lower value; superoxide response (% of plate mean), % at 10 µM; actives 0.18% (n = 330,000);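 active = superoxide response under a set limit, about three screen SD below normal, cut at about 65% in these data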;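 note: yeast aged for seven days with compound at 30 °C before DHE staining; 100% = average MFI of all compound-treated wells on the plate with controls excluded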
# NRP1-CendR mod: modulators of CendR peptide binding to human neuropilin-1; FAM-RPARPAR peptide binding to NRP-1, fluorescence polarization; inhibition, % at 25 µM; actives 0.85% (n = 360,000); AID 602438;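 active = inhibition or corrected inhibition above about 18%, plus a signal ratio from 0.5 to 1.5, limit read from the data, passing the limit was not always enough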
# ALR H2O2 inh: inhibitors of human sulfhydryl oxidase ALR; P55789; purified ALR, DTT oxidation, H2O2 HRP-luminol luminescence; inhibition, % (concentration not given with the values); actives 3.8% (n = 290,000); AID 485317;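 active = mean replicate inhibition above about 79%, with every replicate also reaching it, limit read from the data; inconclusive = only one of the two criteria met; inactive = mean below limit and not every replicate reaching it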
# Target sequence (P55789 whole entry, looked up): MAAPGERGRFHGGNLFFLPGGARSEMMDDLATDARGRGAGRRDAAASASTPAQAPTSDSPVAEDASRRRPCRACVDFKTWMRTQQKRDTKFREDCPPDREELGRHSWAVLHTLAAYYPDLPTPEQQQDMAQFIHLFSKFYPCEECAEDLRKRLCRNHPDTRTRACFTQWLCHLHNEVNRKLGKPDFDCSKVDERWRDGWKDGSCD
# M18AAP inhibitor: blocks P. falciparum M18 aspartyl aminopeptidase | AID 1822 | recombinant PfM18AAP, H-Glu-NHMec fluorogenic cleavage | actives 1.2% (n = 290,000) | inhibition, % at 7.35 µM;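 active = inhibition above the campaign mean inhibition over all tested compounds plus 3 SD, cut at about 28% in these data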;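 note: 0% = plate median of test compound wells and 100% = 2 mM ZnCl2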
# APOBEC3A confirm: confirmation of human APOBEC3A DNA deaminase inhibitors | shares compounds with A3A deaminase | recombinant A3A, ssDNA deaminase UDG fluorescence assay | inhibition, % at 20 µM | actives 63% (n = 1,400) | AID 493151;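 active = inhibition reaching a set limit, 80% of the first screen's cutoff, at 20 µM in any replicate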;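 note: plate controls were DMSO wells with A3A for no effect and wells lacking A3A enzyme for full effect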
# UDG A3A counter: counter-screen for APOBEC3A inhibitors: UDG; shares compounds with A3A deaminase; UDG counterscreen, FAM/TAMRA uracil oligo fluorescence; inhibition, % at 20 µM; 1,000 tested, under 10 active; call rule not given here
# * marks the source's active call; other numbers are inactive results; ? = inconclusive; nt = not tested or not shown. Only some compounds are listed: those with a hit (about 5.2% of all), similar ones and a draw of the others.
SMILES,A3A deaminase,APOBEC3G inh,Yeast superoxide,NRP1-CendR mod,ALR H2O2 inh,M18AAP inhibitor,APOBEC3A confirm,UDG A3A counter
CCCCN1CC[C@H]2C=CC[C@@H](C(=O)Nc3ccc(OC)cc3)[C@H]2C1=O,-3,-9,97,-8,-6,nt,nt,nt
C[N+]1(CC2COC3(CCCCC3)O2)CCCCC1 (stereo not given),68*,25,91,9,-4,-1,74*,-3
N#C/C(=C/c1cccn1-c1cccc(C(=O)O)c1)c1ccc(Cl)cc1,70*,20,101,-3,35,0,65*,nt
CC(=O)c1c(C)cc(C)c(CSc2ccccn2)c1C,59*,15,101,-5,-4,-14,58*,1
CCCCc1nc(Cl)c(C#N)c2c1CCCC2,1,-2,86,13,-11,-3,nt,nt
O=C(O)c1ccc(CSc2ccccn2)cc1,4,-1,85,10,-2,9,nt,nt
O=[N+]([O-])c1ccc2nc(N3CCCC3)sc2c1,45*,18,93,3,-14,-1,55*,-1
O=C(c1cc(S(=O)(=O)N2CCC3(CC2)OCCO3)ccc1F)N1CCCCC1,4,6,125,2,-3,1,nt,nt
O=C(CN1CC(c2ccccc2)CC1=O)N/N=C/c1cc(Br)ccc1O (stereo not given),2,-1,107,-2,nt,27,nt,nt
Cc1ccc(C(OCC(C)(C)C[N+](C)(C)C)c2ccccc2)cc1 (stereo not given),65*,26,78,4,nt,6,76*,-1
Cc1cccc(N2CCN(C(=O)CCS(=O)(=O)c3ccc(Br)cc3)CC2C)c1 (stereo not given),45*,18,105,-7,72,-9,29,nt
CSCCC(C(=O)N(C)CC(=O)Nc1cccc(F)c1)N1C(=O)c2ccccc2C1=O (stereo not given),2,-2,90,-18,-1,nt,nt,nt
C=CCOc1ccc(C(=O)Nc2ccccc2C(=O)NCc2cccnc2)cc1,43*,5,90,8,1,2,34*,-1
CCCCNC(=S)N1CCC(Cc2ccccc2)CC1,-3,-2,82,14,3,-9,nt,nt
CCN(c1ccccc1)S(=O)(=O)c1cc(C(=O)OC(C)C(=O)Nc2ccc3c(c2)OCCO3)ccc1C (stereo not given),50*,13,114,8,nt,0,37*,1
COCC1CCCN(Cc2cn(-c3ccccc3F)nc2-c2cc(C)sc2C)C1 (stereo not given),-1,-2,100,5,-5,-13,nt,nt
Cc1nn(C(C)C(=O)Nc2ccc(Cl)cn2)c(C)c1[N+](=O)[O-] (stereo not given),52*,-1,108,-4,8,2,9,0
Cc1ccc(-c2nc3cnccn3c2Nc2ccc3c(c2)OCO3)o1,-2,1,105,5,nt,27,nt,nt
COC(=O)C1=C(C)N(Cc2ccccc2)C(=NCCCCO)N[C@H]1c1ccccc1,52*,19,96,nt,nt,-5,75*,6
CCC(C)(C)n1nnnc1C(c1ccccn1)N1CCCCC1 (stereo not given),-4,-5,86,2,-10,-6,nt,nt
CS(=O)(=O)c1ccc(Cl)c(NC(=O)COC(=O)CNC(=O)c2ccc3ccccc3c2)c1,-3,-3,90,2,-6,nt,nt,nt
COc1ccc(-c2ccccc2)cc1NCc1ccccc1C,-1,0,107,2,nt,-3,nt,nt
Cc1ccc(C)c(Oc2coc3cc(OC(=O)c4cccs4)ccc3c2=O)c1,-4,-5,92,1,-8,2,nt,nt
N#C/C(=C\c1cn(-c2ccccc2)nc1-c1cccnc1)c1nnc2n1CCCCC2,43*,-3,96,9,22,2,-1,-2
CCSc1nc2ccccc2n1Cc1ccccc1F,-2,-1,107,17,nt,0,nt,nt
SMILES,A3A deaminase,APOBEC3G inh,Yeast superoxide,NRP1-CendR mod,ALR H2O2 inh,M18AAP inhibitor,APOBEC3A confirm,UDG A3A counter
COC(=O)c1ccc(CSc2nc3c(cnn3-c3ccccc3)c(=O)[nH]2)o1,-4,-7,98,-5,-7,5,nt,nt
COc1ccc(N2Cc3cccc(C(=O)N4CCN(C(=O)c5ccco5)CC4)c3C2=O)cc1,59*,29,91,-17,-17,3,43*,nt
Cc1cnc(NS(=O)(=O)c2ccc(N)cc2)nc1-c1ccccc1O,nt,nt,nt,-4,nt,nt,nt,nt
CC(=O)OCCCn1c(C)[n+](C)c2cc(Cl)c(Cl)cc21,87*,19,104,8,1,-15,73*,2
Cc1nn(C)c(Cl)c1CN1CCCC(CO)(Cc2ccccc2)C1 (stereo not given),3,-6,97,7,-6,-1,nt,nt
COc1ccc(-n2c(O)c(C=Nc3ccccc3)c3ccccc3c2=O)cc1OC,3,-2,108,-13,nt,-1,nt,nt
O=C(N/N=C/c1ccc2c(c1)OCO2)c1ccc(COCC(F)(F)C(F)F)cc1,98*,-6,97,-3,-5,-2,-1,-2
Cc1cc(C)c(C)c(OCC(=O)N2CCN(c3ccccn3)CC2)c1,2,1,91,10,-2,-2,nt,nt
COC(=O)C1=C(C)N(Cc2ccccc2)C(=NCCc2cccnc2)N[C@H]1c1ccccc1,80*,27,100,3,-21,-7,74*,-3
COc1ccc(C(=O)N[C@H](C(=O)NCc2cccs2)C(C)C)cc1,40*,-4,118,2,3,-6,12,-1
CCN1CCN(C(=O)c2ccc(Cl)c(S(=O)(=O)N3CCOCC3)c2)CC1,41*,12,79,-1,-4,-8,14*,2
COc1cc(C2CC(=O)c3c(O)cc(O)cc3O2)ccc1O (stereo not given),3,3,86,-4,?,8,nt,nt
Cc1nnc(SCC(=O)NNC(=O)c2ccccc2)n1Cc1ccccc1,2,-1,96,7,-2,nt,nt,nt
Cc1ccc2c(c1)c1c(n2CC(O)Cn2c(C)nc3ccccc32)CCCC1 (stereo not given),1,-2,96,4,nt,1,nt,nt
Cc1ccc(/C=C/S(=O)(=O)NCC(=O)OCC(=O)Nc2c(F)cccc2F)cc1,55*,11,110,-3,nt,nt,1,nt
O=C1ON=C(c2ccc(Cl)c([N+](=O)[O-])c2)/C1=C/c1cccc([N+](=O)[O-])c1O,82*,23,98,-5,-1,nt,88*,-3
COc1ccc2c(c1)CCc1sc(NC(=O)c3ccc(C)cc3)nc1-2,50*,5,109,-8,-25,-13,26,nt
CCN1CCN(c2ccc(NC(=O)c3ccc(Cl)c(N4CCCC4=O)c3)cc2)CC1,66*,8,101,2,-5,-9,26,nt
CCOc1ccc(S(=O)(=O)N2CCN(S(=O)(=O)c3ccc(C)c(C)c3)CC2)cc1,-3,-7,nt,4,nt,0,nt,nt
CN(C)Cc1c(C(=O)N/N=C/c2ccncc2)nnn1-c1nonc1N,48*,-9,90,-14,1,-2,0,-1
